Data as given in PubChem BioAssay (NCI).
The panel holds about 83,000 compounds, 20% with a hit somewhere; the sample as a whole holds those more often.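 Treatment: one concentration, 48 hours, 96-well format. Scoring: percent growth, with anything below 10 considered active.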 Unmarked numbers belong to inactive results. Active and inactive are the calls of the source.

Each compound was assayed on SR leukemia (assay: NCI-60 one-dose screen, 48 h (100 = growth as untreated, 0 = no growth, -100 = all killed)). Details: 10 µM unless noted.

Structure (SMILES) | growth
Clc1ccc(-c2nnc(-c3ccco3)o2)cc1 | 89.7%
CC1(C)N=C(N)N=C(N)N1c1ccc(Cl)c(Cl)c1 | 39.5%
O=C1CSC(c2ccc(O)cc2)N1c1nnc(Cn2cnnc2)o1 (centres undefined) | 3.17% (active)
Nc1ccc2c(S(=O)(=O)O)ccc(S(=O)(=O)O)c2c1 | 83.4%
NC(N)=N/N=C/c1ccc(Br)cc1 | 18.4%
N#Cc1c(N)nc2c(nnn2-c2cccc(Br)c2)c1N | 83.8%
C=C(C=O)C1CCC2(C(=O)O)CCC3(C)C(CCC4C5(C)CCC(O)C(C)(C)C5CCC43C)C12 (centres undefined) | -2.18% (active)
O=C1Nc2ccccc2SC1c1ccccc1Cl (centres undefined) | 10.4%
CCOC(=O)c1sc2ccc(NCc3nc[nH]c3C)cc2c1NC(=O)c1cc(OC)c(OC)c(OC)c1 | 10.4%
COc1cc(/C=C/C(=O)c2cccc(-n3cc(-c4ccc(Cl)cc4)[nH]c3=O)c2)cc(OC)c1OC | -15.8% (active)
CCCc1cc(=O)oc2c3c(c4c(c12)OC(C)(C)C=C4)O[C@@H](C)[C@H](C)C3=O | 65.4%
Cc1cc(Cc2cc(C)cc(C(C)(C)C)c2O)c(O)c(C(C)(C)C)c1 | -7.3% (active)
CN(C)c1ccc2cc(-c3ccccc3F)c(N)nc2c1 | 6.09% (active)
CCN(CC)CCCNC(=O)c1ccc(N)cc1O | 98.3%
Cc1cn(C2CCCCC2)c(=O)[nH]c1=O | 111%
Cc1c2c(cn1Cc1ccccc1)CCc1cn(C)nc1-2 | 53.2%
COc1cc(C(=O)/C=C/c2c(C(F)(F)F)nc3ccccn23)cc(OC)c1OC | -9.2% (active)
CCCCOC(=O)c1ccc(NC(=O)C(C)N2CCOCC2)cc1 (centres undefined) | 98.1%
Cc1c2c(cn1Cc1ccccc1)CCc1cn[nH]c1-2 | 51.6%
COc1ccc(-c2cn(-c3cccc(C(=O)/C=C/c4cc(OC)c(OC)c(OC)c4)c3)c(=O)[nH]2)cc1 | -12.5% (active)

Structure (SMILES) | growth
CSc1ccc(Cl)c(C(=O)Nc2sccc2C(N)=O)c1 | 104%
CC(=O)Nc1cccc(C2=CC(c3ccc(C)cc3)n3ncnc3N2)c1 (centres undefined) | 78.8%
O=C(O)CC1Sc2ccccc2NC1=O (centres undefined) | 61.1%
COc1ccc(-c2nc3ccccn3c2/C=C/C(=O)c2cc(OC)c(OC)c(OC)c2)cc1 | 18.8%
Cc1cccc(-c2cc(O)c(C(=O)N3CCOCC3)s2)c1 | 25.5%
CCC(=O)OC1=C(C)SC2=NC(c3ccc(Cl)c(Cl)c3)=CC(c3cc(OC)c(OC)c(OC)c3)N21 (centres undefined) | 103%
COc1ccc(NC(=O)C(=O)c2c[nH]c3ccc(F)cc23)cc1 | 81.4%
COc1ccc(/C(C)=C(\c2ccc(Cl)cc2)c2ccc(OCCN3CCCCCC3)cc2)cc1F | -12.6% (active)
CC/C=C/[C@@H]1C=C[C@@H]2CCC[C@H]2[C@@H]1CC[C@H](O)[C@H](C)N | -40.1% (active)
O=C1CSC(c2ccccc2Cl)N1c1nnc(Cn2cnnc2)o1 (centres undefined) | -23.1% (active)
COc1ccc(-c2nc3ncccn3c2/C=C/C(=O)c2cc(OC)c(OC)c(OC)c2)cc1 | -2.39% (active)
C=C(C=O)[C@@H]1CC=C(C=O)CC1 | -6.52% (active)
CC(c1ccc(-n2cccn2)cc1)c1cnc(N2CCc3ccc(C(N)=O)cc3C2)s1 (centres undefined) | 53.5%
COc1cc(C(=O)/C=C/c2c(-c3ccc(F)cc3)nc3ncccn23)cc(OC)c1OC | 9.6% (active)
CNC=O | 92.4%
CCOC(=O)c1c2c(c(C)n1C)-c1nn(Cc3ccc(OC)cc3)cc1CC2 | 71.2%
Cc1ccccc1NC(=O)CN(C)C | 104%
COc1cc(/C=C/C(=O)c2cccc(-n3cc(-c4ccccc4)[nH]c3=O)c2)cc(OC)c1OC | -15.9% (active)
O=C(CC1Sc2ccccc2NC1=O)NNc1ccc(F)cc1 (centres undefined) | 83.5%
